# Test results published in the supplement of paper PMC3334620.
# Whole data set: some 33,000 sequences, median “E-score (-0.5 to 0.5)” near -0.041, cut for the highest 2% near 0.37. Shown is part of a subset that was picked to be rich in the highest values.
# Target: T1, Ecm22 (UniProt Q05958)
# T1 sequence: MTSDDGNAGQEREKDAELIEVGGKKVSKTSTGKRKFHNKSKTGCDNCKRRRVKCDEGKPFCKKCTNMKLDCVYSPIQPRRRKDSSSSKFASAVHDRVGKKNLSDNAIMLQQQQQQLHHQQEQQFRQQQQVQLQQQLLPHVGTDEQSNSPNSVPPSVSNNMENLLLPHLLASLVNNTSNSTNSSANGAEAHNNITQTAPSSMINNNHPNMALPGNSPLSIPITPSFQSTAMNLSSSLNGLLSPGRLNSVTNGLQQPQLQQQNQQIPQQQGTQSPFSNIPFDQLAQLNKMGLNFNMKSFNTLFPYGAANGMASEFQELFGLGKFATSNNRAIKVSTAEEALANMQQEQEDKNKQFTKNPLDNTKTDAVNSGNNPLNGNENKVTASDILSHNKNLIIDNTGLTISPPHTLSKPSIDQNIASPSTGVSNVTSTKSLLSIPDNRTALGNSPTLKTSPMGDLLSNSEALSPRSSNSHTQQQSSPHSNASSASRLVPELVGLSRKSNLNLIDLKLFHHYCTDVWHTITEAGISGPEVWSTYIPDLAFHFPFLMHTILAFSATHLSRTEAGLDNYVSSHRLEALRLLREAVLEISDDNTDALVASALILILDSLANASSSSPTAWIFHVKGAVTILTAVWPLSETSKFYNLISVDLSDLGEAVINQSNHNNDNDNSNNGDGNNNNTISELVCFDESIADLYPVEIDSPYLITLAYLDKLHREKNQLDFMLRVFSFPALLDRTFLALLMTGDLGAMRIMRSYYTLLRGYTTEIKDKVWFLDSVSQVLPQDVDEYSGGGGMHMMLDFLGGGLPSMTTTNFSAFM
# Assay: PBM E-score (8-mer binding enrichment) (E-score (-0.5 to 0.5)); higher = stronger / more preferred TF binding
# Conditions: protein concentration: 200 nM; construct: GST-full length
# Outline: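 For each ungapped eight-base word taken together with its reverse complement, the Universal PBM Analysis Suite assigned an E-score. Binding data came from GST-tagged yeast transcription factors, applied at about 100-200 nM, on universal all-10-mer Agilent arrays made double-stranded by primer extension. Fluorescent anti-GST marked bound protein, and scans were normalised with masliner.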
row,Sequence,PBM E-score
1,ACGACTCG,0.39
2,TCACGAGA,0.0348
3,AATTTGCT,-0.0782
4,ACGGTACG,0.436
5,CGACTGAG,0.0682
6,AGACGATA,0.143
7,CGTACTAA,0.341
8,CCGACAAA,0.0481
9,CTTACGGA,0.0416
10,AATAGTTG,-0.116
11,AGCGACGA,0.195
12,AACGAGGC,0.434
13,GTCGGTTA,0.369
14,GACTTCGC,0.232
15,GCGTTGAA,0.218
16,AGCTGCGG,-0.00448
17,GCGAGTAA,0.114
18,ACCGTACC,0.416
19,AACATCCG,0.158
20,CACGAACC,0.0995
21,TGCACAAA,-0.22
22,AGGATTAG,-0.0677
23,GTCTCGTA,0.461
24,CAGGTACG,0.423
25,CGCGTTAC,0.159
26,ATCCAAGC,-0.231

row,Sequence,PBM E-score
1,ACCTGGCT,-0.059
2,CACGACAC,0.147
3,GAACCGTA,0.248
4,CCGAGTAA,0.256
5,GCATCGGA,0.126
6,CCTTCCCG,-0.043
7,CGGGTACC,-0.134
8,CTCAGTTA,-0.187
9,GGGAGAAA,-0.141
10,CGACGAGC,0.162
11,CGATCTAG,0.00932
12,ATCGTTCG,0.373
13,ATCGTTGG,-0.0634
14,CCAAACGG,0.287
15,GACACCTC,0.148
16,GGATACTA,-0.144
17,GAGCTTAA,0.0486
18,CGAACGTC,0.0995
19,ACAACTCC,-0.151
20,TCTTCGAA,0.108
21,AACGAGCT,0.445
22,ATATACCG,0.21
23,CCATACGA,0.462
24,GCCGTAGC,0.163
25,ACGCAAGG,-0.01
26,AGGAGCTG,-0.288

row,Sequence,PBM E-score
1,CACGAGCA,0.0712
2,GAGTCGTA,0.43
3,CAGATTTA,0.156
4,AATACGCT,0.121
5,ATCATAGC,-0.0799
6,AGGAATAT,0.06
7,CTTCGTTC,0.47
8,ACGGAACT,0.157
9,AGATACGC,0.196
10,AACGAACA,0.409
11,GTTGAAAC,0.0017
12,GAGAACAA,0.124
13,CCTCGCAG,0.0132
14,ATTAACGC,0.122
15,CGCAGTAC,0.174
16,TAGGGATA,-0.165
17,CGTTGGAG,-0.14
18,AACATACT,0.0945
19,CTGAAGAC,0.056
20,TAACGTGA,-0.142
21,ACCCGTCT,-0.0476
22,AATACGGT,0.21
23,ACTTCCAA,-0.156
24,ACTCACGG,0.034
25,CTCGGTTC,0.265
26,GTTGCTCA,0.108

row,Sequence,PBM E-score
1,ATGGGAGG,-0.116
2,CGTACAAG,0.416
3,AAACGGCG,0.391
4,CCACTTCC,0.0365
5,TAGACCGA,0.175
6,TCGCTAAA,0.34
7,AACGAGCA,0.46
8,ACGAGTAA,0.396
9,AGACGATC,-0.0754
10,GGTAAACA,0.129
11,CTTTCTCA,0.00463
12,CTCGTAAC,0.428
13,CCTCGTCA,0.232
14,CAAGCAAC,0.00354
15,CCTCGTAC,0.491
16,AGCTCGTC,0.0121
17,AATACGTC,0.0846
18,ACGAGTCA,0.219
19,AGTACGAA,0.42
20,CTACGAAA,0.302
21,TGGTACCA,-0.0735
22,GCTTGAGA,-0.0858
23,CCAACGAC,0.0154
24,TACGATAA,0.408
25,ATAGTGAT,0.176
26,AAACCCGA,0.279

row,Sequence,PBM E-score
1,ACGCAACG,0.308
2,CCGTTTAC,0.416
3,GCTGGGGA,-0.211
4,CAAAAGGG,-0.181
5,AGACCCGC,-0.00174
6,ATATTTAA,0.0866
7,GGCATTAC,-0.132
8,CAGCGTCG,0.0918
9,CGTACAAA,0.412
10,GACGAAGC,0.0937
11,CACGATTC,0.244
12,AGTTTACA,-0.0418
13,AACTCGTG,0.228
14,ACGACTCA,0.238
15,CGCCTTTC,0.0685
16,ATTACGAC,0.367
17,AAGGAACT,-0.0399
18,CGGTAAAA,0.228
19,ATGTCGTA,0.446
20,AGCGTATG,0.136
21,AGAACCCG,-0.0503
22,GACGATTA,0.0551
23,CATGTACG,0.399
24,CCAACCAA,-0.0915
